# Screens from PubChem BioAssay.
# Rows were chosen to be rich in hits. Some 11% of all compounds tested hit in one or more screens of this group.
# PNC inhibitor = inhibitors of perinucleolar compartment assembly | PC3M PTB-GFP, PNC prevalence imaging, 16 h; active compounds read low | activity change (PNC), negative = inhibition, % at 10 µM | 140,000 tested, 3.1% active | AID 2417;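 active = readout at or below -70, meaning at least 70% loss of cells showing the perinucleolar compartment, a nuclear body marking cancer cells; inconclusive = readout between -30 and a set limit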
#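 PC3M cells stably expressing PTB-GFP, 750–1000 cells/well, treated 16 h at 37 °C with compound (23 nl of library stock), in duplicate. After paraformaldehyde fixation and Hoechst stain, imaged at 20x; PNC prevalence scored by image analysis.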
# HPGD block = HPGD (human) dehydrogenase inhibition | purified HPGD, NADH fluorescence kinetic, PGE2 substrate | 150,000 tested, 4.3% active | P15428 | Potency, µM, actives largely listed as inhibitors | AID 894
#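 NADH formation kinetics: reaction with 30 uM PGE2 and 1 mM NAD+ (final), 20 nM enzyme, Tris-HCl pH 8 with Tween 20, after 15 min compound preincubation at room temperature. Fluorescence change, last versus first of five reads.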
# JMJD2E inh = JMJD2E (human) inhibition. JMJD2E catalytic domain, FDH-coupled NADH fluorescence (FDH is formaldehyde dehydrogenase). 230,000 tested, 1.6% active. Potency, µM (doses to about 57.1 µM), actives largely listed as inhibitors; note: nearly all actives have a fitted effect of over 50% in size
# ALDH1A1 block = blocks purified human ALDH1A1 activity | 220,000 tested, 7.3% active | Potency, µM (titrated, usually from 75.3 µM), most hits filed as inhibitors | AID 1030 | P00352 | Purified ALDH1A1, NADH fluorescence, propionaldehyde substrate
# Target sequence (P00352 whole entry, looked up): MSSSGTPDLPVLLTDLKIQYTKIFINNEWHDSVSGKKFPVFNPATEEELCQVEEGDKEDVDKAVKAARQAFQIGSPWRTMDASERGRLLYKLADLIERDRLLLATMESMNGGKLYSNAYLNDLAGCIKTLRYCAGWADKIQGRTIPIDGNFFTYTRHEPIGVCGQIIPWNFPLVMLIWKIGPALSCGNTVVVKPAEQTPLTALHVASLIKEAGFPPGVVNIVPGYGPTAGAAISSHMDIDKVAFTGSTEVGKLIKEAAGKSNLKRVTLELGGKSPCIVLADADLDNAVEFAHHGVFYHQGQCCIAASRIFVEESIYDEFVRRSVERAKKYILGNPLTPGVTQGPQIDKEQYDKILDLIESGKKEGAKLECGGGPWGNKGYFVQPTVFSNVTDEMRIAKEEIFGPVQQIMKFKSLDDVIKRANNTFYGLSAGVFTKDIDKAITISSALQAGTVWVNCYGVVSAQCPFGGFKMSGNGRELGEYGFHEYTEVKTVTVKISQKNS
# A number is an active result; 0 = inactive; ? = inconclusive; - = no result shown; [ ] = another dose, or the depositor's remark. Unless noted, calls come from the whole dose curve; as a rule, active = well fitted inhibition curve with a large enough effect (not every such curve was filed as active); inconclusive = small, poorly fitted or top-dose-only effect, or another doubt; inactive = no such curve, though single readings can be large or run the other way.
SMILES,PNC inhibitor,HPGD block,JMJD2E inh,ALDH1A1 block
O=C(O)CCCN1C(=O)/C(=C/C=C/c2ccco2)SC1=S,-,-,0,-
O=C(Nc1ccc(-n2nncc2-c2ccco2)cc1)c1cccc(F)c1,0,13µM,0,?
COc1ccc(-c2nnc3sc(-c4ccccn4)nn23)cc1,0,0,0,0
Cc1cc(Nc2ccc(Cl)cc2)n(-c2ccccc2)n1,0,7.9µM,0,0
CCOc1cc(/C=C2\N=C(SCC)SC2=O)cc([N+](=O)[O-])c1OC(C)=O,?,13µM,0,32µM
CN(Cc1ccccc1)S(=O)(=O)c1ccc(NC(=S)NC(=O)C2CCCCC2)cc1,0,0,0,0
Nn1c(SCc2cccc3ccccc23)nnc1-c1ccco1,0,14µM,0,0
O=C(N/N=C/c1cc(Cl)ccc1O)C(=O)Nc1ccccc1OC(F)(F)C(F)F,-90,0,?,0
CCNCCCNCCCCNCCCNCC,-,0,0,0
CC(S)C(=O)NCC(=O)O (stereo unspecified),-,0,-,18µM
Cc1ccc(OCC(=O)N2CCN(S(=O)(=O)c3ccc(Cl)cc3)CC2)c([N+](=O)[O-])n1,?,-,0,?
C[C@](O)(C(=O)Nc1ccc(S(=O)(=O)c2ccccc2)cc1)C(F)(F)F,-,0,0,0
CCn1nnc(NC(=O)COc2cc(C)ccc2C(C)C)n1,0,0,0,0
CCN1CCc2c(OCc3ccc(C)cc3)cccc2C1=O,-,-,0,0
O=C(CC(=O)c1cc(Cl)ccc1O)c1ccccc1,?,25µM,0,0
N#C/C(=C\c1ccc(-c2ccc(C(=O)O)cc2)o1)c1nc2ccccc2[nH]1,-,-,28µM,0
O=C(CSc1nc(-c2ccccc2)ns1)N1CCOCC1,-,-,0,13µM
N#C/C(=N\Nc1ccc(S(=O)(=O)N2CCOCC2)cc1)C(N)=S,-,-,0,3.2µM
Cc1nn(-c2ccccc2)c2sc(C(=O)N3CCCCC3)cc12,0,3.98µM,0,1.78µM
O=C(CCC(=O)N/N=C/c1c[nH]c2ccccc12)NCc1ccccc1,0,0,0,0
COc1ccc(-c2[nH]c(-c3ccccc3)nc2SCC(=O)Nc2nccs2)cc1,-97.6,0,0,0
COc1ccc(C(=O)c2ccc(OC)c(Br)c2)cc1Br,?,0,0,20µM
Cc1ccc(Cl)cc1N1CCN(C(=O)CCS(=O)(=O)c2cccc3nonc23)CC1,?,0,0,22µM
O=C(Nc1ccccc1C(=O)NC(Cc1ccccc1)C(=O)NC1CCCCC1)c1ccccc1 (stereo unspecified),0,0,?,0
CCN(CC(=O)N1CCN(C)CC1)S(=O)(=O)c1ccc(Cl)cc1,-107,0,0,0
SMILES,PNC inhibitor,HPGD block,JMJD2E inh,ALDH1A1 block
On1nnc2ccccc21,-,-,0,-
Nc1nc(-c2ccc(-n3nncc3-c3ccco3)cc2)cs1,-,-,0,-
Nc1ccnc2c1ncn2[C@@H]1O[C@H](CO)[C@@H](O)[C@H]1O,-,-,-,0
COc1ccc2c(c1)c1nnc(SCC(=O)N3CCCCC3C)nc1n2C (stereo unspecified),0,16µM,0,?
CCCc1cc(C(=O)OC)c(NC(=O)c2cc(C)on2)s1,-87,0,0,0
O=C(NC(=S)Nc1ccc(S(=O)(=O)N2CCCCC2)cc1)c1cccs1,0,0,?,?
CCCCc1nnc(SCCSc2nnc(CCCC)n2N)n1N,0,0,0,18µM
CCN(CC)C(=O)c1sc(N)c(C(=O)OC(C)C)c1C,0,20µM,0,?
Cn1cc(CN2CCC(CO)(CCCc3ccccc3)CC2)c(-c2ccccc2)n1,-,-,0,-
C#CCOCCOCCOCCNc1nc(N2CCN(C(=O)[C@H](CCC(=O)O)n3cc(C(N)CC(C)C)nn3)CC2)nc(N2CCN(C(=O)[C@H](Cc3ccc(O)cc3)n3cc(C(N)[C@H](C)CC)nn3)CC2)n1 (stereo partly specified),-,-,0,0
CNC(=O)c1nnsc1S(=O)(=O)c1ccc(Cl)cc1,-,-,0,2µM
COc1ccc(N2CCN(c3nc(=S)n(-c4ccccc4)c(C)c3C(C)=O)CC2)cc1,0,0,0,?
OCCC1CN(Cc2cccn2-c2cccnc2)CCN1C1CCCC1 (stereo unspecified),-,-,0,-
O=C1C2C3C=CC(C3)C2C(=O)N1/N=C/c1cc(Br)cc([N+](=O)[O-])c1O (stereo unspecified),?,0,0,?
N[C@@H](CCS(=O)O)C(=O)O,-,-,-,0
S=c1[nH]nc(CSCCOc2ccc(Cl)cc2Cl)o1,-,-,?,0.1µM
CC(=O)c1cccc(NC(=O)Nc2ccc(C(=O)N3CCCC3)cc2)c1,0,1.12µM,0,14.1µM
CCCCOCCOCCOCc1cc2c(cc1CCC)OCO2,-,0,-,10µM
CN(C)/C=C1\C(=O)N(C)N=C1C(F)(F)F,-,-,0,0
O=C(O)C(=O)/C(=C\c1ccc([N+](=O)[O-])cc1)c1ccc2ccccc2n1,-,-,0,11µM
N#CCCn1cc(C(=O)N2CCOCC2)c(-c2ccc3c(c2)OCCO3)n1,-,-,0,0
O=[N+]([O-])c1cc(C(F)(F)F)ccc1Sc1ccc2ccccc2n1,0,16µM,0,?
Cc1ccccc1CNC1CCCCC1,?,0,0,0
O=C(CC1=NCCNC(c2ccccc2)C1)c1ccccc1O (stereo unspecified),0,25µM,0,18µM
COc1ccccc1Nc1ccc(N)cc1,-,-,0,28µM
SMILES,PNC inhibitor,HPGD block,JMJD2E inh,ALDH1A1 block
COc1ccc(-n2c(Cc3cccn3C)nnc2SCC(=O)NCC2CCCO2)cc1 (stereo unspecified),0,0,0,0
c1ccc(Nc2nc(-c3cccs3)cs2)nc1,0,0,0,0
C=CCOc1ccc(C2NC(=S)NC(c3ccccc3)=C2C(C)=O)cc1OC (stereo unspecified),-,-,0,?
CCc1cc(C(=O)OC)c(NC(=O)CCCC(=O)O)s1,0,0,0,0
COC(=O)c1cc(NC(=O)c2ccccc2)c(=O)oc1C,-,-,0,?
CSCCC(NS(=O)(=O)c1ccccc1F)C(=O)OCc1ccccc1Cl (stereo unspecified),0,0,0,15.8µM
Oc1ccccc1-c1cc(-c2ccccc2Cl)[nH]n1,0,14.1µM,0,0
COc1cc(/C=C2/NC(=O)N(Cc3ccccc3F)C2=O)cc(OC)c1OC,-,-,0,2.5µM
C[Si](C)(c1ccc(C(=O)O)cc1)c1ccc(C(=O)O)cc1,-,0.2µM,-,0[13.5 µM]
CCN=C1SC(CC(=O)NCc2ccccc2)C(=O)N1CC (stereo unspecified),-,-,0,?
Nc1ccccc1Sc1nc2ccccc2[nH]1,-,-,13µM,13µM
CCSc1ncc(/C=N/Nc2ccc(Cl)cc2)n1C,0,0,18µM,?
CCOC(=O)c1cnc(SCc2ccccc2)nc1N,?,0,0,?
COc1ccc(N2C(=O)CC(N3CCN(C(=O)c4ccco4)CC3)C2=O)cc1 (stereo unspecified),-,-,0,?
COC(=O)c1ccccc1NC(=S)N1CCN(c2ccc(OC)cc2)CC1,-,-,0,0
Cc1ccc(C(=O)N2CCN(c3ccccn3)CC2)cc1[N+](=O)[O-],-,-,0,?
CCOC(=O)N/N=C/c1c(C)nn(-c2cccc(C(F)(F)F)c2)c1Cl,-83,0,0,0
CN1CCc2c(sc3nc(NN)n(Cc4ccccc4)c(=O)c23)C1,-,-,?,32µM
Cc1ccc(NC2Sc3ccccc3NC2=O)cc1Cl (stereo unspecified),-,-,0,-
Cn1c(=O)c2c(nc(CN3CCN(C(=O)c4ccco4)CC3)n2Cc2ccc(F)cc2)n(C)c1=O,0,0,0,20µM
